Epigenetic derep: Quantitative High-Throughput Screen for Regulators of Epigenetic Control; Potency, µM (top dose mostly 53.9 µM), usual class: activators; 0.2% of 280,000 active; murine LDR cells, GFP reporter derepression, 30 h; note: nearly all actives have a fitted effect of over 60% in size
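Reporter derepression read as number of fluorescent GFP-positive objects, 20-120 um in size, counted by laser-scanning cytometer. Mouse LDR line with an epigenetically silenced CMV-GFP locus; compound incubation 30 h, 37 C.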
Gal4-VP16 FLuc: VP16 counterscreen qHTS for inhibitors of ROR gamma transcriptional activity; Drosophila S2 Gal4-VP16 UAS-luciferase, luminescence, 20 h; Potency, µM (highest dose often 53.6 µM), most hits filed as inhibitors; 3.5% of 310,000 active;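 note: Gal4-VP16 expression switched on by copper sulfate through the metallothionein promoter; nearly all actives have a fitted effect of over 50% in size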
RORg inh: qHTS for inhibitors of ROR gamma transcriptional activity | AID 2551, 2010 | 5.4% of 310,000 active | Drosophila S2 Gal4-RORgamma UAS-luciferase reporter, 20 h | Nuclear receptor ROR-gamma (Mus musculus), P51450 | Potency, µM (series often up to 53.6 µM), usual class: inhibitors; note: nearly all actives have a fitted effect of over 60% in size
Target sequence (P51450 whole entry, looked up, the tested form may be a part): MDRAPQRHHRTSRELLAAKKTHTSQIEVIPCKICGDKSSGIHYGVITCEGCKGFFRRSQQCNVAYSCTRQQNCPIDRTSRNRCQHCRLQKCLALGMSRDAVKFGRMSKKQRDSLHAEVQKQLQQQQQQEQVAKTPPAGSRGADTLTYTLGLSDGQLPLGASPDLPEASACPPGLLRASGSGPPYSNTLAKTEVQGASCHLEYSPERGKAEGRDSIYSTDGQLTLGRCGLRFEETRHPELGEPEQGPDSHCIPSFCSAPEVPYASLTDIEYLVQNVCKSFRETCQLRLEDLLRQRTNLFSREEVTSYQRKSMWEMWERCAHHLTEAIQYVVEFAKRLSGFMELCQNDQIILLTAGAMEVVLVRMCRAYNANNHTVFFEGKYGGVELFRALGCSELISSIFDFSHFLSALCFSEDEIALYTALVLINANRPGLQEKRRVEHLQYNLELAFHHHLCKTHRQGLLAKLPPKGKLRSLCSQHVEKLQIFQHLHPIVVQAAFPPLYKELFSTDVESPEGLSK
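ROR gamma transcriptional activity was tracked as Gal4-UAS luciferase output in stably transfected Drosophila Schneider cells, with compound added 1 hr before 700 uM copper sulfate induction and a 20 hr ambient-temperature incubation.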
PINK1 modulator: A Quantitative High throughput Screen to Identify Chemical Modulators of PINK1 Expression; PINK1 immunofluorescence, high-content cytometry, 24 h; 0.2% of 410,000 active; AID 624263, 2012; Potency, µM (titrated, usually from 76.6 µM), actives largely listed as activators; active = well fitted activation curve with a large enough effect; inconclusive = small, poorly fitted or top-dose-only effect; cell line not stated here; note: nearly all actives have a fitted effect of over 65% in size
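Compound titrations (5 concentrations, 24 h) on a stable cell line; DMSO and CCCP controls. Endpoint: fixed-cell PINK1 immunofluorescence with mitochondrial, cell and nuclear markers, scanned by microplate cytometer.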
ClpP mod: qHTS Assay for Activators of ClpP; ATP-dependent Clp protease proteolytic subunit (Bacillus subtilis (strain 168)), P80244; purified B. subtilis ClpP, FRET peptide cleavage, 20 min; Potency, µM (series often up to 57.5 µM); 1.9% of 340,000 active; AID 651965, 2013; active = well fitted falling curve with a large enough effect; inconclusive = small, poorly fitted or top-dose-only effect; inactive = no such curve, though single readings can be large or run the other way; note: the source files actives as falling curves though it sought activators and does not explain the sign; nearly all actives have a fitted effect of over 65% in size
Target sequence (P80244 whole entry, looked up): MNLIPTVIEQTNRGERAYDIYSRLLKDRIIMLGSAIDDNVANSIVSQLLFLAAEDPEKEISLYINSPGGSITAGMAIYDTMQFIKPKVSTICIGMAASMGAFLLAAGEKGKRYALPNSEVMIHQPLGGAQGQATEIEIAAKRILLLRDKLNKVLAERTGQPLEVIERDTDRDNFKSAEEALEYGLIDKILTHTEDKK
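FRET quenching reversal measured ClpP activation: 10 microg/mL B. subtilis ClpP at pH 8 with the FRET-FV decapeptide, read at 430 nm after 320 nm excitation. The 20-min minus 0-min signal was scaled between DMSO/no-enzyme wells and ADEP (5.8 microM final).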
Sfp PPTase inh: qHTS Assay for Inhibitors of Bacillus subtilis Sfp phosphopantetheinyl transferase (PPTase). AID 1490, 2009. Biochemical Sfp PPTase activity, qHTS. Potency, µM, hits mostly inhibitors. 4'-phosphopantetheinyl transferase ffp (Bacillus subtilis), Q9F4F7. 3.5% of 310,000 active;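 note: the enzyme is Sfp with the accession as filed and its product quenches rhodamine fluorescence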
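Fluorescence-quenching assay: 15 nM Sfp-PPTase preincubated 15 min at room temperature with compound, then 5 uM rhodamine-CoA and 12.5 uM BHQ-2-labelled YbbR peptide added. Fluorescence (ex 525/em 598 nm) read at start and after 30 min; difference gives rate.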
Hits are given with their value; – = inactive; ? = inconclusive; · = no result shown; ! = a repeat was not active; [ ] = remark or other dose. An excerpt weighted towards active compounds, which were near 8.1% of everything screened. Unless noted, calls come from the whole dose curve; as a rule, active = well fitted curve in the direction sought with a large enough effect; inconclusive = small, poorly fitted or top-dose-only effect, or another doubt; inactive = no such curve, though single readings can be large; an effect the other way counts as inactive or inconclusive.

SMILES | Epigenetic derep | Gal4-VP16 FLuc | RORg inh | PINK1 modulator | ClpP mod | Sfp PPTase inh
COc1ccc2oc(C(=O)NCC(c3ccco3)N(C)C)c(C)c2c1 (centres undefined) | · | · | · | – | 28µM | ·
Cc1ccc(NC(=O)CCN2C(=O)c3ccccc3Sc3ncccc32)c(Cl)c1 | – | · | · | – | – | ·
COc1ccccc1/C=N/NC(=O)c1c(-c2ccccc2)noc1C | · | – | – | – | · | –
O=C(CCS(=O)(=O)c1ccc(Cl)cc1)NCCN1C(=O)S/C(=C\c2ccccc2F)C1=O | – | ? | ? | – | 28µM | –
Cc1[nH][nH]c(=O)c1C(c1ccc(-c2cccc(Cl)c2)o1)c1c(C)[nH][nH]c1=O | – | – | – | – | · | 44.7µM
Cc1ccc(C(=S)N2CCN(Cc3ccccc3)CC2)s1 | – | – | – | – | · | 5µM
COc1ccc(CN2CCCC(c3nc(-c4ccncc4)ncc3-c3ccccc3C)C2)c(OC)c1 (centres undefined) | · | · | · | – | · | ·
O=c1c2ccccc2nc(/C=C/c2ccc(Cl)cc2)n1CCO | · | – | ? | – | 32µM | –
Cc1nn(C)c(Cl)c1CN1CCCC(C(=O)Nc2ccc(-c3cscn3)cc2)C1 (centres undefined) | · | – | – | – | 25.1µM | –
COc1ccc2c(c1)-c1nc(NC(=O)c3ccccc3F)sc1CC2 | – | · | · | – | 35.5µM | ·
O=C(Nc1ccc(NC(=O)c2ccco2)nc1)c1cccnc1 | – | ? | 0.79µM | – | – | –
CCOC(=O)c1c(C)[nH]c(C2=NNC(=Nc3ccccc3)SC2)c1C | – | 11µM | ? | ? | – | 40µM
CN(C)CCN(C(=O)c1ccc2ccccc2c1)c1nc2cc3c(cc2s1)OCCO3 | · | – | – | ? | ? | 79µM
CC1(C)Cc2nc3sc4c(NCCO)ncnc4c3cc2CS1 | – | ? | 4µM | – | – | –
Cc1ccc(C2=NC(=O)/C(=C/c3cc(O)c(O)c(Br)c3)S2)cc1 | – | – | – | – | · | 44.7µM
Cc1ccc(-c2nsc(NC(=O)c3oc4cc(C)c(Cl)cc4c3C)n2)cc1 | – | · | · | – | – | ·
CCCc1nnc(SCc2cc(=O)c3c(C)cc(C)cc3[nH]2)n1C | – | · | · | – | – | ·
Cc1onc(-c2c(F)cccc2Cl)c1C(=O)NCc1ccc2c(c1)OCO2 | · | – | – | – | 28µM | –
O=c1c2sc(-c3ccccc3)cc2nc2n1CCCCC2 | – | – | – | – | · | –
Cc1ccc[n+](/C(=C\C(=C=[N-])C#N)C(=O)c2ccc(Cl)cc2)c1 | – | ? | 18µM | – | · | –
Cc1nn(-c2ccccc2)c(Cl)c1/C=N/NC(=O)OC(C)(C)C | – | – | ? | – | – | –
Cc1scc(C(=O)N/N=C/c2ccc([N+](=O)[O-])o2)c1C | · | 7.1µM | 4µM | · | · | –
COC(=O)NC(/C(C(=O)OC)=C(\C)NCc1ccccc1)c1ccc(Cl)cc1 (centres undefined) | –[10.1 µM] | –[10 µM] | –[10 µM] | · | · | –
CCOC(=O)C(C)NC(=O)C1CCN(c2ncnc3c2nc2n3CCCCC2)CC1 (centres undefined) | – | · | · | – | – | ·
Cc1cccc(NC(c2ccccc2C)c2ccc3ccc(C)nc3c2O)n1 (centres undefined) | – | · | · | – | – | ·
SMILES | Epigenetic derep | Gal4-VP16 FLuc | RORg inh | PINK1 modulator | ClpP mod | Sfp PPTase inh
CCCN1C(=O)c2ccc(C(=O)NCc3ccco3)cc2C1=O | – | – | – | – | – | 44.7µM
CN(CC(=O)Nc1c(Cl)cccc1Cl)C(=O)CCC1CCCC1 | · | 11µM | – | – | – | –
Cn1c(=O)c2c(-c3ccccc3)n(-c3ccccc3)cc2n(C)c1=O | · | · | · | – | – | ·
O=C1CN(/N=C/c2ccc(-c3ccc([N+](=O)[O-])cc3)o2)C(=O)N1 | – | – | –[10 µM] | · | · | 89µM!
COc1cc(OC)c(NC(=O)N2CCc3c([nH]c4ccccc34)C2c2ccccc2F)cc1Cl (centres undefined) | – | · | · | – | – | ·
Cc1cc(NCc2ccccn2)n2ncc(-c3ccc(Cl)cc3)c2n1 | ? | 0.63µM | 0.045µM | – | · | –
COc1ccc2[nH]c(=O)c(CN(C3CCCCC3)C(c3nnnn3Cc3ccco3)C(C)C)cc2c1 (centres undefined) | – | – | – | – | – | 3.2µM
Cc1cccc(CN2CCN(CC(=O)N3CCCC3)C2=O)c1 | – | – | – | – | – | –
COc1cc(C(=O)NC2CC(C)(C)Cc3c2cnn3-c2ccccc2)cc(OC)c1OC (centres undefined) | · | – | – | – | · | –
CCCCNC(=S)Nc1cc([N+](=O)[O-])ccc1C | – | ? | 11.2µM | – | – | –
Cc1ccc(N2CC(NC(=O)/C=C\c3ccc4c(c3)OCO4)CC2=O)cc1 (centres undefined) | – | · | · | – | – | ·
O=C(Cn1c(=O)n2nc(-c3cccc(F)c3)nc2c2ccccc21)N1CCN(c2ccc(F)cc2)CC1 | – | · | · | – | – | ·
Oc1cccc(/C=C/c2ccc3cccc(O)c3n2)c1 | · | 5µM | – | – | – | –
O=c1[nH]cnc2c1ncn2C1OC(CO)C(O)C1O (centres undefined) | – | – | – | – | – | ?
CC1CCCCN1C(=O)c1ccc2c(c1)N(Cc1ccc(F)cc1)C(=O)c1ccccc1S2(=O)=O (centres undefined) | – | · | · | – | – | ·
Cc1cccc(/C=N/n2c(-c3ccccc3)n[nH]c2=S)c1O | · | ? | – | – | · | 79µM
c1coc(-c2nnc3n2C2(CCCC2)Cc2ccccc2-3)c1 | – | – | –[0.365 µM] | – | ? | –
COc1ccc(-n2c(SCC(=O)NCc3ccc(Cl)cc3)nc3ccsc3c2=O)cc1 | – | · | · | – | – | ·
N#Cc1c(NC(=O)c2cc3nc(-c4ccc(Br)cc4)cc(C(F)(F)F)n3n2)sc2c1CCCC2 | – | · | · | – | – | ·
CCc1ccc(/C=C(/C#N)c2nc(-c3ccc(C)cc3)cs2)cc1 | – | · | · | – | – | ·
O=C(CSc1nc2ccccc2s1)N1CCCCC1 | – | – | – | · | – | –
CCOC(=O)c1[nH]c(C)c(CCC(=O)Nc2c(C)cc(C)cc2C)c1C | – | · | · | – | ? | ·
COc1ccc(CNC(=O)c2ccc(N3CCCC3)c(NC(=O)NCc3ccc(C)cc3)c2)cc1 | – | · | · | – | ? | ·
O=c1c2ccccc2nc(-c2ccc(Cl)cc2Cl)n1O | – | ? | 10µM | – | · | ?
COCCNC(=O)CCc1ccc(S(=O)(=O)Nc2ccc(C)cc2)cc1 | – | – | – | – | – | 79µM
SMILES | Epigenetic derep | Gal4-VP16 FLuc | RORg inh | PINK1 modulator | ClpP mod | Sfp PPTase inh
CCc1cc(-c2[nH]ncc2-c2ccc(OC)cc2)c(O)cc1O | · | – | – | – | – | –
CCN1CCN(Cc2ccc(NC(=O)c3ccc(C)c(NC(=O)c4cccc5[nH]ccc45)c3)cc2C(F)(F)F)CC1 | – | – | 6.3µM | – | ? | –
COc1cccc(N(C(=O)Cn2nnc3ccccc32)C(C(=O)NCc2ccco2)c2cccnc2)c1 (centres undefined) | – | – | – | – | 35µM | –
O=C(N/N=C/c1ccccc1O)c1cccc2ccccc12 | · | 0.891µM | 1µM | – | – | –
COc1ccc(C(=O)c2ccccc2)cc1 | – | – | – | – | · | –
Oc1c(N=NC(=S)Nc2ccccc2F)c2ccccc2n1Cc1ccccc1Cl | – | 6.3µM | 2.2µM | – | – | –
CCOc1ccc(NC(=O)CCn2c(=O)c3cccn3c3cccnc32)cc1 | – | · | · | – | – | ·

Bioassay records deposited in PubChem BioAssay by National Center for Advancing Translational Sciences (NCATS).
